Source: PubChem BioAssay AID504467 (National Center for Advancing Translational Sciences (NCATS), 2011)
Out of some 330,000 compounds screened, about 7,700 (2.3%) were called active. Not shown: some 26% with an inconclusive outcome. The call rests on the fitted dose curve; in most records, active means well fitted inhibition curve with a large enough effect; inconclusive means small, poorly fitted or top-dose-only effect, or effect the other way; inactive means flat fitted curve, though single readings scatter. The entries come from a sample that favours actives as a whole. A call without a number means that no potency is given here.

Assay: qHTS screen for small molecules that inhibit ELG1-dependent DNA repair in human embryonic kidney (HEK293T) cells expressing luciferase-tagged ELG1; further: nearly all actives have a fitted effect of over 55% in size
Settings: HEK293T ELG1-luciferase reporter, luminescence, 16 h, DNA damage induced by 5-fluorouridine; series mostly up to 46.1 µM
From the text: NIH Molecular Libraries Probe Production Network [MLPCN] NIH Chemical Genomics Center [NCGC] MLPCN Grant: 1 R03 MH092164-01 Assay Provider: Kyungjae Myung, NHGRI, NIH Keywords: MLPCN, qHTS, NCGC, genotoxicity, cancer Assay Overview: Cancer cells divide rapidly compared to normal cells in the body. During cell division, cancer cells need to duplicate their genome by DNA replication. The failure of genome duplication leads to cancer cells' death. Therefore, inhibitors of DNA replication could specifically kill cancer cells. Based on this concept, many chemotherapeutic agents were developed and have been used to treat cancer patients. However, there are a limited number of agents available in the clinical setting, and some of those that do exist have low efficacy and severe side effects. Therefore, if we can find the compounds that effectively block DNA replication either by directly damaging DNA or by inhibiting other cellular mechanisms, the options for cancer treatment will be broadened. With this in mind, we developed a quantitative high-throughput ELG1-luciferase reporter gene assay. Small molecules that specifically block ELG1 function in response to DNA damage can be identified by monitoring the suppression of luciferase activity. Since ELG1 defines a pathway for repairing DNA damage, agents blocking ELG1 function can be used to sensitize cancer cells to chemotherapeutic agents whose mechanism of action involves the induction of DNA damage.
Assay Protocol Summary: For genotoxicity screening, 2,000 cells in 4 uL/well were dispensed into white, solid-bottom 1536-well plates using a solenoid-based dispenser. Following transfer of 1 uL 5-Fluorouridine and 23 nL compound or DMSO vehicle by a pin tool, the plates were incubated 16 hr at 37 °C and 5% CO2. 5 ul ONE-Glo (Promega) was then added to each plate and following a 30 min incubation at room temperature, luciferase activity was quantified on a ViewLux CCD-based plate reader.
Potency means the concentration at half of the fitted maximal effect.

Row | SMILES | Potency
1 | CCOc1ccc(-n2c(O)c(/C=N/Nc3nnc(C)c(=O)[nH]3)c3ccccc3c2=O)cc1 | inactive
2 | CNC(=O)c1ccc(NC(=O)c2cccc(C(F)(F)F)c2)cc1 | inactive
3 | O=C(COC(=O)c1cc[n+]([O-])cc1)Nc1ccc(Cl)c(C(F)(F)F)c1 | inactive
4 | Cc1cccc(C(=O)N[C@H](C(=O)NCc2cccs2)C(C)C)c1 | inactive
5 | CCNC(=S)N1CCN(c2ncccn2)CC1 | inactive
6 | Cc1cccc(C)c1NC(=O)COC(=O)c1c(C)nn(-c2ccccc2)c1C | inactive
7 | CCN(CC)S(=O)(=O)c1ccc(N(C)Cc2cccc(OC)c2OC)nc1 | 13 µM (active)
8 | COc1ccccc1NC(=O)C1CCCN(c2cc(C)nc3ncnn23)C1 (stereo unspecified) | inactive
9 | N#CC1=C(N)Oc2c(ccc3cccnc23)C1c1ccncc1 (stereo unspecified) | 9.2 µM (active)
10 | O=C(Cc1ccccc1)Nc1ccc(NC(=O)c2cccnc2)cc1 | inactive
11 | CC(C)CC(O)C1CCN(C(=O)CCc2nnc(-c3ccc4c(c3)OCO4)o2)CC1 (stereo unspecified) | inactive
12 | Cc1ccc(Oc2nc(-c3ccccn3)nc3ccccc23)cc1 | 18.3 µM (active)
13 | CCc1ccc(NC(=O)CSc2nnc(-c3cnccn3)n2Cc2ccco2)cc1 | inactive
14 | COc1cc(N)c(Cl)cc1C(=O)OCC(=O)c1ccc2c(c1)NC(=O)CO2 | 3.66 µM (active)
15 | COc1ccc(-c2noc(C(C)NS(=O)(=O)c3ccc(NC(C)=O)cc3)n2)cc1 (stereo unspecified) | inactive
16 | Cc1cccc(C(=O)NCCCN2CCCC2=O)c1 | inactive
17 | CCCSc1nc2sc3c(c2c(=O)n1-c1ccc(OC)cc1)CCN(C)C3 | inactive
18 | O=C(c1ccccc1)N1N=C(c2ccccc2O)CC1c1ccc(Br)cc1 (stereo unspecified) | inactive
19 | COc1cc(-c2noc(C3CCCN(S(=O)(=O)c4cccc(Cl)c4)C3)n2)cc(OC)c1OC (stereo unspecified) | 20.6 µM (active)
20 | CCc1ccc(CN(C)C(=O)C2CCC(=O)N(Cc3cccc(OC)c3)C2)nc1 (stereo unspecified) | inactive
21 | O=C(/C=C\c1cn(-c2ccccc2)nc1-c1cccs1)N1CCOCC1 | 16.4 µM (active)
22 | CN1/C(=C\C(=O)c2cccnc2Cl)C(C)(C)c2ccccc21 | inactive
23 | Cc1ccc(NC(=O)Cn2cnc3c(OCc4ccccc4)ncnc32)cc1C | inactive
24 | O=C(CCC1CCCCC1)Nc1cc(C(F)(F)F)ccc1N1CCOCC1 | inactive

Row | SMILES | Potency
25 | Cc1cn(COC/C=C/c2ccccc2)c(=O)[nH]c1=O | inactive
26 | COc1ccc(-c2oc(/N=C/N3CCCC3)c(C#N)c2-c2ccc(OC)cc2)cc1 | inactive
27 | COc1ccc2[nH]c3c(c2c1)CCN1C(=O)C(CC(=O)NCCc2ccccn2)C[C@H](C(=O)N2CCOCC2)[C@@]31C (stereo partly specified) | inactive
28 | Cc1ccc(NC(=O)c2ccccn2)cc1S(=O)(=O)N1CCOCC1 | inactive
29 | CC1CCC(NS(=O)(=O)c2ccc3c(c2)CC(=O)N3)CC1 (stereo unspecified) | inactive
30 | CCOC(=O)[C@@H]1[C@H]2COc3ccc(Br)cc3[C@H]2N2C(=O)N(c3ccc(C)cc3)C(=O)[C@@]12C | inactive
31 | Cn1c(=O)c2c(nc(N/N=C/c3cccs3)n2Cc2ccc(Br)cc2)n(C)c1=O | 20.6 µM (active)
32 | COc1ccc(C(=O)NCc2ccc(Cl)cc2)cc1S(=O)(=O)N1CCCC1 | inactive
33 | Cc1ccc(N2C(=O)N3[C@@H]4c5ccccc5OC[C@@H]4[C@@H](c4ccccc4)[C@@]3(C)C2=O)cc1 | inactive
34 | COc1ccc(CCN2C(=O)C(C)=C(C)C2=O)cc1OC | inactive
35 | CCCn1c(C2CCCN2c2nc(-c3ccc(OC)cc3)cs2)nc2ccccc21 (stereo unspecified) | inactive
36 | O=C(NCC(c1cccs1)N1CCOCC1)c1cc(Cl)ccc1[N+](=O)[O-] (stereo unspecified) | inactive
37 | COc1ccc(NC(=O)CN(Cc2ccccc2)S(C)(=O)=O)cc1OC | inactive
38 | COCCN(CCOC)c1nc(N)c2c(N)nc3c(c2c1C#N)CC(=O)N3Cc1ccc(Cl)cc1 | 5.17 µM (active)
39 | O=C(c1c(Cl)cccc1Cl)N1CCN(c2cccc3[nH]ccc23)CC1 | 18.3 µM (active)
40 | COc1ccc(C(=O)Nc2nc(-c3ccc(S(=O)(=O)N4CCOCC4)cc3)cs2)cc1 | 11.6 µM (active)
41 | O=C(O)/C=C/c1cn(Cc2ccccc2)nc1-c1cccs1 | inactive
42 | CCCn1c(C2CCCN2c2nc(-c3ccc(C)cc3)cs2)nc2cc(Cl)c(N3CCCCC3)cc21 (stereo unspecified) | inactive
43 | CC(C)c1ccc(Cc2nnc(NCCCO)[nH]c2=O)cc1 | inactive
44 | COC(=O)Cc1ccc(OC(=O)C2CCN(S(=O)(=O)c3ccc(OC)c(OC)c3)CC2)cc1 | inactive
45 | Cc1ccn2cc(C(=O)NC3CCN(Cc4ccccc4)CC3)nc2c1 | 20.6 µM (active)
46 | CCOC(=O)N1CCN(CC(=O)Nc2cc(C)nn2-c2nc3ccccc3s2)CC1 | 10.3 µM (active)
47 | COc1ccc(C2(C)ON(c3ccccc3C(F)(F)F)C2=O)cc1 (stereo unspecified) | inactive
48 | NS(=O)(=O)c1cccc(NC(=O)CN2CCCc3ccccc32)c1 | inactive

Row | SMILES | Potency
49 | O=C(NCCCO)c1cc2c([nH]c3ccccc32)c(-c2ccc(F)cc2)n1 | 18.3 µM (active)
50 | CCN(CC(=O)NCc1cccs1)S(=O)(=O)c1ccc(NC(C)=O)cc1 | inactive
51 | COC(=O)c1c(NC(=O)c2ccccc2F)sc2c1C(C(=O)OC)CC2 (stereo unspecified) | inactive
52 | COc1cc(OC)cc(-c2c(C#Cc3ccsc3)c3cc(-c4ccc(OC)cc4F)ccc3n2C)c1 | inactive
53 | O=[N+]([O-])c1cc(Br)c(O)c(/C=N/Nc2nc3ccccc3s2)c1 | 4.11 µM (active)
54 | Cc1ccccc1CNC(=O)CCC(=O)N1Cc2ccccc2Oc2ncccc21 | inactive
55 | COc1ccccc1N1CCN(C(=O)c2cc3c(-c4ccc(Cl)cc4)nn(C)c3s2)CC1 | 11.6 µM (active)
56 | CCN(CC)c1ccc(NC(=O)CN2C(=O)NC3(CCc4ccccc43)C2=O)cc1 (stereo unspecified) | inactive
57 | CCC(=O)Nc1ccc2c(c1)nc(CCN1CCN(c3ccccn3)CC1)n2C | inactive
58 | CC(C)(C)c1ccc(SCCc2ccncc2)cc1 | inactive
59 | Cc1onc(-c2c(F)cccc2Cl)c1C(=O)OCC(=O)N1C(C)CCCC1C (stereo unspecified) | inactive
60 | COc1ccccc1NC(=O)Nc1nc(CC(=O)Nc2ccccc2F)cs1 | inactive
61 | O=C1OC[C@@H]2CCCN2C(=O)[C@H](CC(=O)N(CCO)Cc2ccccc2)C/C=C\CC[C@@H]1Cc1ccc(F)cc1 | inactive
62 | O=C(c1ccc(Cl)c([N+](=O)[O-])c1)N1CCN(c2ccccc2)CC1 | inactive
63 | Cc1ccc(Cn2cc(C(=O)NN)c(=O)c3ccc(F)cc32)cc1 | inactive
64 | O=C(NNS(=O)(=O)c1ccc([N+](=O)[O-])cc1)C1CCCCC1 | inactive
65 | CCOC(=O)[C@H]1[C@H]2COc3ccc(Cl)cc3[C@@H]2N2C(=O)c3cc(C)ccc3NC(=O)[C@@]12C | inactive
66 | O=C(Nc1nnc(C2=COCCO2)o1)c1ccc([N+](=O)[O-])s1 | inactive
67 | CC1CC(C)CN(S(=O)(=O)c2ccc(C(=O)NN3CCOCC3)cc2)C1 (stereo unspecified) | inactive
68 | COc1ccc(OC)c(NC(=O)c2sc3nc(C)cc(C)c3c2N)c1 | inactive
69 | Cc1ccc(C(=O)NCC(=O)O)cc1S(=O)(=O)N1CCCCC1 | inactive
70 | COc1ccc(NC(=O)CCS(=O)(=O)c2cc3c(cc2Cl)NC(=O)CO3)cc1OC | inactive
71 | O=C(CSc1ccccn1)N1CCN(S(=O)(=O)c2ccc(Cl)cc2)CC1 | inactive
72 | CCCN(CCC)CCNC(=O)c1cc2c(C)nc3ccccc3c2o1 | inactive

Row | SMILES | Potency
73 | COc1ccc(C(=O)OCC(=O)c2ccc(C)c(S(=O)(=O)N3CCOCC3)c2)cc1OC | 10.3 µM (active)
74 | NS(=O)(=O)c1ccc(NC(=O)COC(=O)c2c3c(nc4ccccc24)/C(=C\c2ccc4c(c2)OCO4)CCC3)cc1 | 20.6 µM (active)
75 | CCCCC(C(=O)OCC(=O)c1ccc(OC)cc1)N1C(=O)c2ccccc2C1=O (stereo unspecified) | inactive
76 | Nc1ccc(Oc2ccc(Cl)cc2)cc1 | inactive
77 | COc1ccc(CCNC(=O)COC(=O)c2cc(=O)c3ccccc3o2)cc1 | inactive
78 | O=C(NCCCN1CCCCC1)C1CCCN(c2ncnc3c2nc2n3CCCCC2)C1 (stereo unspecified) | inactive
79 | COc1ccc(-n2nc(C(=O)NCC(=O)Nc3cccc(C)n3)c3ccccc3c2=O)cc1 | 18.4 µM (active)
80 | Cc1cc(-c2ccccc2)n2nc(C)c(-c3ccccc3)c2n1 | inactive
81 | COc1ccc(NS(=O)(=O)c2ccc(N3CCOCC3)c(NC(=O)c3ccccc3Br)c2)cc1 | inactive
82 | OC(COc1ccc(F)cc1Cl)CN1CCc2ccccc2C1 (stereo unspecified) | inactive
83 | CCc1ccc(Nc2n[n+](-c3ccccc3)c(-c3cccc(Cl)c3Cl)s2)cc1 | inactive
84 | O=C1c2cccnc2C(Nc2ccc(S(=O)(=O)N3CCCCCC3)cc2)N1Cc1ccccc1 (stereo unspecified) | 8.2 µM (active)
85 | Cc1nc2ccccc2c2oc(C(=O)NCCCN3CCC(C)CC3)cc12 | inactive
86 | COc1ccc(-n2c(SCC(=O)Nc3sc4c(c3C#N)CCCC4)nnc2-c2ccc(O)cc2)cc1 | 18.4 µM (active)
87 | Cn1c(CCN2CCCC2)nc2cc(NS(=O)(=O)c3ccccc3)ccc21 | inactive
88 | COc1ccc(NC(=O)CNC(=O)Cc2ccccc2)cc1OC | inactive
89 | Cc1nc2ccccn2c(=O)c1NC(=O)c1cccs1 | inactive
90 | Cc1ccccc1SCC(=O)OCC(=O)N1CC(=O)Nc2ccccc21 | inactive
91 | CCn1c(SCC(=O)Nc2ccccc2F)nc2c(c1=O)SC(C)C2 (stereo unspecified) | inactive
92 | Cc1ccc(S(=O)(=O)NCC2CCC(C(=O)N3CCOCC3)CC2)cc1 (stereo unspecified) | inactive
93 | O=C(COC(=O)c1ccccn1)NNC(=O)c1ccc(Br)cc1 | inactive
94 | COc1ccc(NC(=O)CN(C)C(=O)c2cc(-c3ccc(C)o3)nc3ccccc23)cc1 | 20.6 µM (active)
95 | CC1CC(=NNC(=O)C2COc3ccccc3O2)CC(C)(C)C1 (stereo unspecified) | inactive
96 | CCOC(=O)C1CCN(C(=O)Cn2nc(C)c3c(C)n(-c4ccccc4)nc3c2=O)CC1 | inactive
